# Measured values: PubChem BioAssay (NCATS)
# Several values for one entry are separate records, joined by “and”; a condition that tells them apart may be missing. Identical values can stand only once. Results filed as inconclusive are left out. Unmarked numbers belong to inactive results. Activity calls are given as the source filed them. Unless noted, calls come from the whole dose curve; as a rule, active = well fitted curve in the direction sought with a large enough effect; inconclusive = small, poorly fitted or top-dose-only effect, or another doubt; inactive = no such curve, though single readings can be large; an effect the other way counts as inactive or inconclusive.
# Tests used:
# [1] = qHTS assay for small molecule agonists of the antioxidant response element (ARE) signaling pathway (AID 651741; active = well fitted activation curve with a large enough effect in the signal ratio; the % refers to the signal ratio; note: potency is the fitted concentration of half-maximal effect; for activation: % of control where 0% means no effect)
# Outline: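 Reporter: beta-lactamase under ARE, stably in HepG2. Exposure: 16 h, 37 C, compounds delivered in DMSO by pin tool after 5 h cell preincubation. Readout: FRET substrate fluorescence after 2 h at RT.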
# [2] = qHTS assay for small molecule activators of the p53 signaling pathway (AID 651743; active = well fitted activation curve with a large enough effect in the signal ratio, not every such curve was filed as active; the % refers to the signal ratio; note: potency is the fitted concentration of half-maximal effect; for activation: series mostly up to about 92 µM; % of control where 0% means no effect); details: HCT-116 p53RE-bla, beta-lactamase FRET ratio, 16 h; activation: hits give high values
# Outline: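 Agonist-mode quantitative HTS in HCT-116 cells carrying a p53-response-element beta-lactamase reporter; 16 h compound treatment at 37 C, then FRET substrate loading for 2 h at room temperature and fluorescence read.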
# [3] = qHTS assay for environmental chemicals that activate the Aryl hydrocarbon Receptor (AhR) signaling pathway (AID 651777); details: 1A2-DRE human hepatoma cells, luciferase, 24 h; activation: hits give high values; note: nearly all actives have a fitted effect of over 15% in size; note: potency is the fitted concentration of half-maximal effect; for activation: % of control where 0% means no effect
# Outline: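 Stable CYP1A2 promoter/DRE-luciferase human hepatoma line treated 24 hr; One-Glo luminescence, 30 min RT.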
# [4] = molecular target: Tumor necrosis factor (Homo sapiens) (UniProt P01375); assay: qHTS assay to identify small molecules that stimulate Tumor Necrosis Factor-alpha (TNF-alpha) secretion (AID 651757; active = well fitted curve in the direction sought with a large enough effect in the signal ratio; the % refers to the signal ratio; note: potency is the fitted concentration of half-maximal effect)
# Outline: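 Human monocytic THP-1 cells are plated, treated with compound and held at 37 C for 17 hrs. Labeled anti-TNF-alpha antibody mixture is then added; after 3 hr at room temperature, TR-FRET signal reports secreted TNF-alpha.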
# [5] = qHTS assay to identify small molecules that stimulate interleukin-8 (IL-8) secretion (AID 651758; active = well fitted activation curve with a large enough effect in the signal ratio; the % refers to the signal ratio; note: potency is the fitted concentration of half-maximal effect; for activation: 0% is about no effect)
# Outline: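 Quantitative HTS in THP-1 monocytic cells at 2000 cells per well, with 16 hrs compound incubation at 37 C. IL-8 in the medium was then quantified by HTRF immunoassay, read after 1-3 hrs at room temperature.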
# [6] = qHTS assay for small molecule activators of the nuclear factor-kappa B (NF-kB) signaling pathway (AID 651749; active = well fitted activation curve with a large enough effect in the signal ratio; the % refers to the signal ratio; note: series mostly up to about 77 µM; % of control where 0% means no effect); details: NF-kB-bla ME-180 cells, beta-lactamase FRET ratio, 16 h; hits give high values
# Outline: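 Human ME-180 cervical cells with an NF-kB-bla construct; compounds added via 23 nL pin transfer, DMSO as vehicle; incubation 16 hr. Reporter activity measured by FRET disruption.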
# [7] = qHTS assay for small molecule disruptors of the mitochondrial membrane potential - 1 hr assay (AID 651754; calls by dose curve; note: nearly all actives have a fitted effect of over 35% in size; note: potency is the fitted concentration of half-maximal effect)
# Outline: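 Loss of mitochondrial potential shifts the cationic dye from red mitochondrial aggregates to green cytoplasmic monomers. Cells (HepG2) are treated with compound for 1 hr before a 30 min dye incubation at 37C.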
# [8] = qHTS assay for small molecule disruptors of the mitochondrial membrane potential - 5 hr assay (AID 651755; calls by dose curve; note: potency is the fitted concentration of half-maximal effect; nearly all actives have a fitted effect of over 40% in size); details: JC-1-type ratio dye
# Outline: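 Seed HepG2 overnight, add compound, incubate 5 hr at 37C and 5% CO2, stain 30 min with Mito-MPS, then measure monomer (490/535 nm) and aggregate (540/590 nm) fluorescence.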
# [9] = Cell Proliferation Assay against the TMD8 Cell Line (Caspase readout at 16 hrs) (AID 651712)
# Outline: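 16 h, 37 °C, TMD8 (500 cells/well), RPMI/5% FBS no phenol red; Caspase-Glo 3/7, 15 min RT, luminescence; %act: DMSO 0, bortezomib 9.2 uM final 100.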
# [10] = Cell Proliferation Assay against the TMD8 Cell Line (Caspase readout at 8 hrs) (AID 651713);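 note: 0% = DMSO and 100% = 9.2 µM bortezomib caspase signal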
# Outline: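 Caspase 3/7 activation in ABC DLBCL TMD8 cells is measured by luminescence after an 8 h compound exposure at 37C. Relative light units are scaled between DMSO (0%) and 9.2 uM final bortezomib (100%).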
# Chain of Tumor necrosis factor (Homo sapiens) (P01375 whole entry, looked up): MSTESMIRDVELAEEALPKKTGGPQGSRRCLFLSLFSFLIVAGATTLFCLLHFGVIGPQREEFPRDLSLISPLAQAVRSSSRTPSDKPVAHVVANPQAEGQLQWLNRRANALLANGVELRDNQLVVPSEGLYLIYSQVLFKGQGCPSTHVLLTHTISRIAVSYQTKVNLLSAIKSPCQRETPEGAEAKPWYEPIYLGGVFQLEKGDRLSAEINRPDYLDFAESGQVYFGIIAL
smiles,measurement,setting,value
COCC(=O)N(c1c(C)cccc1C)C(C)C(=O)OC (stereo not drawn),Potency,[1],inactive
same,activation,[2],-5.17%
same,activation,[3],3.48%
CCCCCCCCCCCC[N+](C)(C)CCOc1ccccc1,activation,[2],13.3%
same,Potency,[4],inactive
same,Potency,[5],inactive
same,activation,[3],-2.77%
Oc1ccc(Cl)cc1Cc1cc(Cl)ccc1O,Potency,[1],18.8 µM (active)
same,activation,[6],2.23%
same,Potency,[7],10.6 µM (active)
same,Potency,[8],11.9 µM (active)
C=CCOC(Cn1ccnc1)c1ccc(Cl)cc1Cl (stereo not drawn),activation,[2],19.4% and 4.84%
same,activation,[3],11.9% and 13.2%
Cc1ccc(N=CN(C)C=Nc2ccc(C)cc2C)c(C)c1,Potency,[1],24.3 µM (active)
same,activation,[2],15.6%
CCCCCCCCC(=O)NCc1ccc(O)c(OC)c1,activation,[6],-0.791%
CN(C)C(=S)SSC(=S)N(C)C,Potency,[1],inactive
same,activation,[2],2.15% and 1.76%
same,activation,[6],-1.21%
same,Potency,[7],inactive
same,Potency,[8],23.7 µM (active)
same,Potency,[4],inactive
same,activation,[3],8.11% and 11.6%
CCOP(=S)(OCC)O/N=C(\C#N)c1ccccc1,activation,[6],0.361%
same,activation,[3],9.33%
COP(=O)(OC)OC=C(Cl)Cl,Potency,[1],37.6 µM (active) and 42.2 µM (active) and 30.6 µM (active)
same,activation,[6],1.84% and 0.182%
same,Potency,[4],inactive
same,Potency,[5],21.1 µM (active) and 66.8 µM (active)
same,activation,[3],2.56% [middle of 4 runs]
CNC(=O)Oc1cccc2ccccc12,Potency,[1],33.5 µM (active) and 17.2 µM (active)
same,activation,[2],1.34%
same,activation,[6],0.189% and -3.62%
same,Potency,[4],inactive
same,Potency,[5],inactive
same,Potency,[3],39.8 µM (active) and 35.5 µM (active)
CC[n+]1c(-c2ccccc2)c2cc(N)ccc2c2ccc(N)cc21,Potency,[1],33.5 µM (active)
same,Potency,[2],8.91 µM (active)
same,Potency,[8],11.9 µM (active)
same,Potency,[4],37.6 µM (active)
same,activation,[3],11.3%
O=C(NC(=O)c1c(F)cccc1F)Nc1cc(Cl)c(OC(F)(F)C(F)C(F)(F)F)cc1Cl (stereo not drawn),Potency,[1],19.3 µM (active)
same,activation,[2],4.35%
same,activation,[6],1.78%
same,activation,[3],0.163%
CN(C)C(=S)SC(=S)N(C)C,Potency,[1],24.3 µM (active)
O=C(O)c1nn(Cc2ccc(Cl)cc2Cl)c2ccccc12,outcome,[9],inactive
same,outcome,[10],inactive
COP(=S)(OC)Oc1ccc(Sc2ccc(OP(=S)(OC)OC)cc2)cc1,Potency,[1],61.1 µM (active)
same,activation,[2],9.51%
same,activation,[3],6.46%
NC(N)=NC(=O)c1nc(Cl)c(N)nc1N,Potency,[1],42.2 µM (active)
Nc1c2ccccc2nc2ccccc12,Potency,[3],31.6 µM (active)
O=C(CCl)c1ccc(Cl)cc1Cl,activation,[6],-1.69%
same,Potency,[4],inactive
same,Potency,[5],3.76 µM (active)
same,activation,[3],0.547%
C[C@H]1C(=O)O[C@@H]2CCN3CC=C(COC(=O)[C@](C)(O)[C@]1(C)O)[C@H]23,Potency,[1],inactive
same,activation,[6],0.569%
same,activation,[3],-2.28%
CCC(=O)O[C@H]1CC[C@H]2[C@@H]3CCC4=CC(=O)CC[C@]4(C)[C@H]3CC[C@]12C,Potency,[1],inactive
same,activation,[2],-1.29%
same,activation,[6],-1.92%
same,activation,[3],-0.665%
CCCCCCCCCCCCCCCC[n+]1ccccc1,Potency,[1],10.6 µM (active)
Oc1ccc(Cl)cc1Sc1cc(Cl)ccc1O,Potency,[1],29.8 µM (active)
same,Potency,[2],28.2 µM (active)
same,Potency,[7],8.41 µM (active)
same,Potency,[8],7.5 µM (active)
CCNc1nc(Cl)nc(NCC)n1,Potency,[1],inactive
same,activation,[2],1.85%
same,activation,[3],-1.55%
O=c1n(Cl)c(=O)n(Cl)c(=O)n1Cl,activation,[2],-4.94%
same,activation,[6],-1.25%
same,activation,[3],0.752%
COP(=O)(OC)C(O)C(Cl)(Cl)Cl (stereo not drawn),Potency,[1],19.3 µM (active)
same,activation,[2],6.58%
same,activation,[6],1.93%
same,activation,[3],1.53%
N#Cc1nn(-c2c(Cl)cc(C(F)(F)F)cc2Cl)c(N)c1S(=O)C(F)(F)F (stereo not drawn),Potency,[1],61.1 µM (active)
same,activation,[3],2.36%
C[C@@H]1C[C@@H]([C@H](O)CC2CC(=O)NC(=O)C2)C(=O)[C@@H](C)C1,activation,[2],3.69% and -1.29% and 0.673%
same,activation,[6],5.34%
same,Potency,[4],inactive
Oc1c(Br)cc(Br)cc1Br,Potency,[1],42.2 µM (active)
same,activation,[6],-2.42% and -0.471%
same,Potency,[4],inactive
same,activation,[3],1.96% and 1.41%
